High-throughput results as filed in PubChem BioAssay.
SMN2 splice enh = qHTS Assay for Enhancers of SMN2 Splice Variant Expression. HEK293 SMN2-luciferase splicing reporter, luminescence, 30-36 h. Potency, µM (highest dose often 46.1 µM), hits mostly activators. actives 2.8% (n = 210,000). AID 1458, 2008; note: nearly all actives have a fitted effect of over 55% in size
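qHTS luciferase splicing reporter: luminescence rises when SMN2 exon 7 is included in transfected HEK293 cells. Compound exposure lasted 30-36 h at 37C, with 4.5 mM final sodium butyrate as control, followed by a ONE-Glo read.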
Rab9 promoter act = qHTS Assay for Rab9 Promoter Activators | AID 485297, 2010 | Huh7 Rab9 promoter-luciferase reporter, luminescence, 24 h | actives 2.8% (n = 320,000) | Potency, µM (titrated, usually from 9.22 µM), usual class: activators; note: nearly all actives have a fitted effect of over 60% in size
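Steps: seed 1500 Huh7 Rab9-luc cells per well, rest 2 h at 37 °C; add compound in DMSO; incubate 24 h; add luciferase reagent, 10 min ambient; read luminescence.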
NPC1 promoter act = qHTS Assay for NPC1 Promoter Activators; Huh7 NPC1 promoter luciferase reporter, 24 h; Potency, µM (doses to about 9.22 µM), most hits filed as activators; actives 2.4% (n = 320,000); AID 485313, 2010; note: nearly all actives have a fitted effect of over 60% in size
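Stable NPC1-promoter luciferase Huh7 line; cpd (DMSO) 24 h, 37 °C, 5% CO2; Amplite luciferase reagent 10 min RT; luminescence readout. qHTS format.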
Luc counter = Counterscreen for Luciferase (Kinase-Glo TM) Inhibition | Luciferin 4-monooxygenase (Photuris pensylvanica), Q27757 | Kinase-Glo luciferase, ATP luminescence, 8 min | Potency, µM (top dose mostly 38.3 µM), actives largely listed as inhibitors | actives 0.28% (n = 200,000) | AID 1379, 2008; note: nearly all actives have a fitted effect of over 60% in size
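Substrate mix (final 50 mM imidazole pH 7.2, 50 mM KCl, 7 mM MgCl2, 10 uM ATP, 0.01% Tween 20, 0.05% BSA) plus pin-tool compound, then Kinase-Glo detection mix; 8 min ambient, luminescence read.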
ELG1 genotox = qHTS screen for small molecules that induce genotoxicity in human embryonic kidney (HEK293T) cells expressing luciferase-tagged ELG1. actives 1.3% (n = 330,000). AID 504466, 2011. Potency, µM (series often up to 46 µM), usual class: activators. HEK293T ELG1-luciferase reporter, luminescence, 16 h; note: nearly all actives have a fitted effect of over 60% in size
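Reporter readout depends on ELG1 protein level, which increases with genetic stress. After 16 hr compound exposure at 37 °C, luciferase activity was quantified using ONE-Glo.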
FLuc counter = qHTS profiling assay for firefly luciferase inhibitor/activator using purifed enzyme and Km concentrations of substrates (counterscreen for miR-21 project); Luciferin 4-monooxygenase (Photinus pyralis), P08659; purified FLuc, Km substrates, luminescence inhibition; Potency, µM (highest dose often 57.5 µM), usual class: inhibitors; actives 6.9% (n = 360,000); AID 588342, 2011; note: nearly all actives have a fitted effect of over 55% in size
Target sequence (P08659 whole entry, looked up): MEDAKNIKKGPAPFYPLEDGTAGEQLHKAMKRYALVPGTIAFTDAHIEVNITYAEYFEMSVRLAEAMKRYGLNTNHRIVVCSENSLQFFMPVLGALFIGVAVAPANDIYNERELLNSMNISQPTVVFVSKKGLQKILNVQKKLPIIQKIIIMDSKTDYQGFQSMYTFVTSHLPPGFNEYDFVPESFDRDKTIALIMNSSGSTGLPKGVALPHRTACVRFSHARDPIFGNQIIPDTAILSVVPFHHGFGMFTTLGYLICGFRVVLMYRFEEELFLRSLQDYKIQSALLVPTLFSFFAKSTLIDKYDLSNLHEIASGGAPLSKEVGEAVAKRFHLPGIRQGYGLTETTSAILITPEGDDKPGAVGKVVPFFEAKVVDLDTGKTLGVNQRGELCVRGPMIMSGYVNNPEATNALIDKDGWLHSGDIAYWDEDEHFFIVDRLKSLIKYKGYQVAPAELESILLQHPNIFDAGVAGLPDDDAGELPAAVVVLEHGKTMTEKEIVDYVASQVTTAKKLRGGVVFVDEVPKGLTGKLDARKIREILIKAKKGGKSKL
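Biochemical qHTS of compounds, final roughly 60 µM downward over six points, against 10 nM purified firefly luciferase using Km concentrations of substrates (10 uM D-luciferin, 10 uM ATP) in Tris acetate pH 7.5 buffer; luminescence output.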
Numbers stand for hits; i = inactive; ? = inconclusive; nt = no result shown; ! = not confirmed by another sample; [ ] = another dose, or the depositor's remark. An excerpt weighted towards active compounds, which were near 7.3% of everything screened. Calls come from the whole dose curve; as a rule, active = well fitted curve in the direction sought with a large enough effect; inconclusive = small, poorly fitted or top-dose-only effect, or another doubt; inactive = no such curve, though single readings can be large; an effect the other way counts as inactive or inconclusive.

SMILES	SMN2 splice enh	Rab9 promoter act	NPC1 promoter act	Luc counter	ELG1 genotox	FLuc counter
CCOc1cc(/C=C2/SC(=S)NC2=O)ccc1OC(=O)c1ccco1	i	i	i	i	i	24µM
COc1ccc(-c2[nH]ncc2/C=N/NC(=O)c2cccc([N+](=O)[O-])c2)cc1OC	nt	i	i	i	i	i
CCN1CCN(c2ncc3c(n2)CCN(CC(C)C)C3)CC1	nt	nt	nt	nt	nt	i
O=C(Cc1ccc(Br)cc1)N1CCCCCC1	10µM	i	?	i	21µM	?
CCOC(=O)Cn1c(=O)oc2cc(S(=O)(=O)Nc3cc(OC)cc(OC)c3)ccc21	i	nt	nt	nt	nt	i
CC(C)c1ccc(NC(=S)NN2CCOCC2)cc1	22µM	?	?	i	i	?
O=C(/C=C/c1ccc[nH]1)c1ccc(F)cc1	?	i	i	i	?	12µM
O=C(NCCCc1nc2ccccc2n1Cc1ccccc1F)c1ccco1	i	nt	nt	nt	nt	i
OC[C@@H](O)CNc1ncnc2ccccc12	i[9.22 µM]	nt	nt	i[7.66 µM]	nt	nt
CCCOC(=O)c1ccc(NC(=O)C2CCCO2)cc1 (configuration not stated)	?	3.98µM	?	i	?	?
Cc1cc(Cl)n2ncc(-c3ccccc3)c2n1	nt	?	i	nt	?	12µM
O=C(Nc1nn[nH]n1)c1cccc(Oc2ccccc2)c1	i	i	i	i	i	i
COc1cc(OC)cc(N2C(=O)N(Cc3ccc(C(C)(C)C)cc3)c3ccccc3S2(=O)=O)c1	nt	nt	nt	nt	nt	i
Cc1cnc(NC(=O)c2ccc(-c3ccc([N+](=O)[O-])cc3)o2)s1	nt	i	i	nt	i	i
O=C(COc1ccccc1[N+](=O)[O-])N1CCC(c2nc3ccccc3o2)CC1	nt	nt	nt	nt	nt	i
COC(=O)C1C(=O)c2c([nH]c(C(=O)OC3CCCCCC3)c2C)CC1C (configuration not stated)	?	?	?	i	18µM	?
CCOC(=O)c1sc(=NC(=O)COc2ccccc2)n(C)c1C	?	3.2µM	?	i	?	?
O=Cc1ccccc1OCCOc1ccccc1C=O	?	i	i	i	?	24µM
Cc1ccc2oc(-c3cccc(NC(=O)c4cccc5c(Cl)cccc45)c3)nc2c1	i	nt	nt	nt	nt	i
Cc1nn2c(-c3ccc(Cl)cc3)nnc2s1	i	i	i	i	i	i
CCCC1(C)C(C#N)(C#N)C1(C#N)C#N	nt	i	i	nt	nt	nt
CCOC(=O)c1ccc(NC(=O)CCc2c(C)nc3c(c(C)nn3C)c2C)cc1	i	nt	nt	nt	nt	i
CC(=O)c1cccc(NC(=O)c2ccc(NS(C)(=O)=O)cc2)c1	i	i	i	i	i	i
COc1ccc(-c2nnn(Cc3ccccc3)n2)cc1	nt	3.16µM	?	nt	?	21.3µM
COc1ccc(/C=N/n2c(N)nc(-c3ccccc3)c2-c2ccccc2)cc1	i	i	i	i	i	?
SMILES	SMN2 splice enh	Rab9 promoter act	NPC1 promoter act	Luc counter	ELG1 genotox	FLuc counter
CCc1noc(C)c1C(=O)Nc1nc(-c2ccccc2)c(C(C)=O)s1	nt	i	i	nt	i	15µM
Cc1ccc2nc(-c3cccc(NC(=O)CSc4ccc(Cl)cc4)c3)oc2c1	?	nt	nt	nt	nt	1.7µM
O=C(Nc1nc2ccccc2[nH]1)NC1CCCCC1	nt	0.4µM	0.45µM	nt	2.6µM	1.5µM
O=C(Nc1ccc(Cl)cc1F)c1cc(S(=O)(=O)NC2CCCCCC2)ccc1F	nt	nt	nt	nt	nt	i
CCCCc1ccc(NC(=O)CSc2nc3ccccc3nc2N2CCOCC2)cc1	i	nt	nt	nt	nt	i
COc1cccc(OCc2cc(C(=O)N3CCN(c4ccccc4OC)CC3)no2)c1	nt	?	?	nt	i	15.1µM
CCOc1ccc(C(=O)/C=C/c2cn(CC(O)CN3CCc4ccccc43)c3ccccc23)cc1 (configuration not stated)	i	nt	nt	nt	nt	i
Nc1c(C(=O)O)ccc2c1C(=O)c1ccccc1C2=O	i	i	i	i	i	19µM
O=C(NC1CCCCCCC1)c1ccc2c(c1)OCO2	5µM	0.4µM	0.79µM	i	2.1µM	3µM
COc1ccc(NC(=O)c2ccc(C(=O)Nc3ccc(OC)cc3OC)cc2)c(OC)c1	i	i	i	i	?	i
N#C[C@H](C(=O)O)C(c1c(Cl)cccc1Cl)[C@H](C#N)C(=O)O	i[9.22 µM]	nt	nt	i[7.66 µM]	nt	nt
CC(=O)n1cc(/C=N/NC(=O)c2ccccc2O)c2ccccc21	nt	?	i	nt	i	9.5µM
COC(=O)C1C(=O)c2c([nH]c(C(=O)OCC3CCCO3)c2C)CC1C (configuration not stated)	?	?	i	i	9.2µM	8.5µM
COc1ccc(-c2ccc3c(N)c(C(=O)NC(C)C)sc3n2)cc1OC	nt	i	i	nt	i	17µM
Cc1ccc(-c2csc(NC(=O)c3c(C)noc3C)n2)s1	nt	nt	nt	nt	i	nt
COc1ccccc1C(=O)O/N=C(\N)c1ccc(Cl)cc1	?	i	?	i	?	21µM
CN(C)/C=C/C(=O)c1ccc(Oc2ccccc2)cc1	13µM	1.4µM	?	i	4.1µM	4.3µM
COc1ccc(/C=C2\C(=O)ON=C2c2cccc([N+](=O)[O-])c2)cc1	i	i	i	i	i	24µM
Cn1c(=NC(=O)COc2ccccc2)sc2cccc(F)c21	nt	1.8µM	3.5µM	nt	?	?
Cc1ccc(C)c(NC(=O)C2CCN(c3cc(C)nc4c(-c5ccc(Cl)cc5)c(C)nn34)CC2)c1	i	nt	nt	nt	nt	i
O=C(NCCOc1ccccc1Cl)c1cc(F)c(F)cc1Cl	nt	2.2µM	2.8µM	nt	?	5.4µM
CCc1ccc(-n2c(=O)c3c4c(sc3n(CC(=O)N3CCC(C)CC3)c2=O)CCC4)cc1	i	nt	nt	nt	nt	i
O=C(COC(=O)c1cccc(N2C(=O)C3CC=CCC3C2=O)c1)c1ccccc1 (configuration not stated)	nt	i	i	nt	i	2.4µM
COc1ccc(-c2nc(-c3ccccc3)c(Nc3c(C)cccc3C)o2)cc1	i	nt	nt	i	nt	nt
O=C(NCCc1csc(-c2cccnc2)n1)c1cccc(C(F)(F)F)c1	nt	nt	nt	nt	nt	i
SMILES	SMN2 splice enh	Rab9 promoter act	NPC1 promoter act	Luc counter	ELG1 genotox	FLuc counter
Cc1ccc(C(=O)/C=C2\NCCNC2=O)cc1	2.82µM	0.891µM	1.41µM	i	?	5.36µM
COc1ccc(C2CC(c3ccc(C)o3)=NN2C(C)=O)cc1 (configuration not stated)	13µM	?	?	i	?	?
CC(C)(C)c1ccc(O)c(CN(Cc2cc(C(C)(C)C)ccc2O)C2CCCCC2)c1	i[9.22 µM]	nt	nt	i[7.66 µM]	nt	nt
COc1ccc(/C=C/C(=O)Nc2ccc(N3CCOCC3)cc2)cc1	i	i	i	i	i	i
CCCOc1cccc(OCC(=O)Nc2nc3ccccc3[nH]2)c1	i	i	i	i	i	?
COc1cccc(OC)c1C(=O)Nc1nc2ccc(S(C)(=O)=O)cc2s1	i	i	i	i	i	i
